# AF4-AF9 inh – inhibitors of AF4 peptide binding to AF9, primary screen, biochemical, AlphaScreen, biotin-AF4 peptide, FLAG-AF9, single point. Protein AF-9 (Homo sapiens), P42568. inhibition, % at 10 µM. actives 0.47% (n = 350,000);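 active means every replicate reaching a set inhibition limit, whatever the replicate mean, cut at about 25% in these data; inconclusive means mean inhibition reaches that limit but some replicates miss it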;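 further: 0% = plate neutral control median and 100% = total signal loss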
# Target sequence (P42568 whole entry, looked up): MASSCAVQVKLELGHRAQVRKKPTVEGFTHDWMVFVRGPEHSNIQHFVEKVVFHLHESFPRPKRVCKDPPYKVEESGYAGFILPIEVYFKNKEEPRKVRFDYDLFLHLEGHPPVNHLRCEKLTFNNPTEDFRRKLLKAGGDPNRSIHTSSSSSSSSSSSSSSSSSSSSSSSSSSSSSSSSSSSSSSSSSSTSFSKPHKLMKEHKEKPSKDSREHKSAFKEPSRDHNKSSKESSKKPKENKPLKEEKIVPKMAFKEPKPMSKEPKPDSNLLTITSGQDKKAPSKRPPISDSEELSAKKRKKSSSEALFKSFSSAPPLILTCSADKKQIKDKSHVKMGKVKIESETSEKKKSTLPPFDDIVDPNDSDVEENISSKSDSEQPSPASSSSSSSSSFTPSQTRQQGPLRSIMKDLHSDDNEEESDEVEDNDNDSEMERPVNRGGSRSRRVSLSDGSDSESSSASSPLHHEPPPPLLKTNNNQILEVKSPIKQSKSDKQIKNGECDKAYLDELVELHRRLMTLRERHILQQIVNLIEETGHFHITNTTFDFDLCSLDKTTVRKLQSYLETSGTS
# PDI turbidity – inhibitors of human PDI, primary screen, biochemical, turbidity, single point, plate reader; Protein disulfide-isomerase (Homo sapiens), P07237; PDI insulin aggregation turbidity, A650, 90 min; inhibition, % at 10 µM; actives 0.052% (n = 350,000);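 active means mean inhibition across replicates of 30% or more, whatever share of single replicates reach that level; inconclusive means mean inhibition below 30% while every single replicate reaches 30%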
# DENV2 CPE rescue – inhibitors of DENV2 cytopathic effect, primary screen, cell-based, plate reader, single concentration; DENV2-infected cells, cytopathic effect rescue; CPE inhibition, % at 9.99 µM; actives 1.7% (n = 350,000); in the data active means CPE inhibition above about 20%, passing the limit was not always enough; inconclusive means no clear call, values can overlap the other calls; tested in BHK-21 cells;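 further: 0% = median of neutral control wells and 100% = median of positive control wells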
# ERp5 block – inhibitors of ERp5-driven insulin aggregation, primary screen, biochemical, turbidity, absorbance 650 nm, single point; Protein disulfide-isomerase A6 (Homo sapiens), Q15084; 90 min; inhibition, % at 9.99 µM; actives 0.05% (n = 350,000);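 active means mean replicate inhibition above about 25%, with every replicate also reaching it, limit read from the data, passing the limit was not always enough; inconclusive means only one of those two criteria met; inactive means neither criterion met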
# ERAP1 HTS inh – human ERAP1 aminopeptidase inhibitors, primary screen, biochemical, single point, plate reader; Endoplasmic reticulum aminopeptidase 1 (Homo sapiens), Q9NZ08; recombinant ERAP1, Leu-AMC fluorescence, 60 min; inhibition, % at 10.7 µM; actives 0.15% (n = 340,000); AID 652197, 2013;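 active means mean replicate inhibition of at least 30%, or all replicates individually reaching that 30% level; inactive means mean below 30% and not every replicate reaching it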;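 further: 0% = neutral control wells and 100% = L-leucinethiol positive control wells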
# * = called active by the depositor; ? = inconclusive; / = no result shown; ! = a repeat was not active. A selection: hits, their analogues and other compounds. The true share with any hit is near 1.8%.
SMILES,AF4-AF9 inh,PDI turbidity,DENV2 CPE rescue,ERp5 block,ERAP1 HTS inh
CC(C)NC(=O)N(C)C[C@H]1Oc2ccc(NS(=O)(=O)c3ccc(Cl)cc3)cc2CC(=O)N([C@H](C)CO)C[C@@H]1C,-1,/,/,/,/
C[C@@H]1CN([C@@H](C)CO)C(=O)c2cc(NC(=O)Nc3ccc(C(F)(F)F)cc3)ccc2O[C@@H](C)CCCCO[C@@H]1CN(C)Cc1ccccc1,-1,/,127*,-4,-2
COc1ccc(-c2ccc3c(c2)[C@H]2[C@H](CCN2C(=O)c2cccc(F)c2)[C@H](CO)N3)cc1,-2,/,-17,-9,-1
CCn1c2ccccc2c2cc(NC(=O)CSc3nnnn3-c3ccccc3)ccc21,/,9,/,/,/
CCCNC(=O)C1(C)CCN(C(=O)c2cccc(C#N)c2)C1 (configuration not stated),28*,-4,4,5,-2
C[C@H](CO)N1C[C@H](C)[C@H](CN(C)Cc2ccc3c(c2)OCO3)Oc2ccc(N(C)C)cc2C1=O,3,/,5,1,6
CNC[C@H](CC1CCCCC1)NC[C@H](Cc1ccccc1)NCCC12CC3CC(CC(C3)C1)C2,40*,-4,/,1,8
O=C(C1CCOCC1)N1CC(=O)N2[C@H](C1)[C@@H](c1ccc(C#CC3CCCC3)cc1)[C@@H]2CO,2,/,7,0,-2
O=C1SC(c2ccccc2)=C/C1=C\N1CCCCC1,30*,3,0,-4,1
COc1ccc(-c2ccc([C@@H]3[C@H]4CN(C(=O)C5CC5)CC(=O)N4[C@H]3CO)cc2)cc1,-3,/,31*,2,1
CCN(CC)CCCNc1ncnc2ccccc12,3,3,6,3,3
Cc1[nH]c2ccccc2c1CC(=O)Nc1ccc(N(C)c2cccnc2)c(-c2cccc(Cl)c2)c1,/,/,43*,1,0
COCC(=O)Nc1ccc2c(c1)C(=O)N(C)C[C@@H](OC)[C@@H](C)CN(Cc1ccncc1)[C@@H](C)CO2,-3,/,8,2,-2
O=C(CCSc1nnc(-c2ccccc2)o1)N1CCOCC1,5,-4,27*,0,-1
C[C@@H]1CCCCO[C@@H](CN(C)Cc2ccc(C(F)(F)F)cc2)[C@H](C)CN([C@H](C)CO)C(=O)c2cc(NS(=O)(=O)c3ccccc3)ccc2O1,8,/,1,0,-1
COc1cccc(-c2ccc3c(c2)[C@@H]2[C@@H](CCN2C(=O)c2ccc(F)cc2)[C@H](CO)N3C)c1,/,/,24*,11,/
N#Cc1ccc(-c2ccc([C@H]3[C@@H](CO)N4CCCCN(S(=O)(=O)c5ccccc5)C[C@@H]34)cc2)cc1,-3,/,46*,-2,1
CCS(=O)(=O)N1CCC2(CC1)CN(Cc1ccccc1OC)[C@@H](CO)c1c2c2ccc(OC)cc2n1C,-3,/,-5,2,-4
O=C(C[C@@H]1CC[C@H]2[C@@H](COC[C@H](O)CN2Cc2cccc(-c3ccncc3)c2)O1)N1CCN(c2ccccc2)CC1,8,/,14,-5,-1
C[C@@H]1CN([C@@H](C)CO)C(=O)c2cc(C3=CCCC3)cnc2O[C@H]1CN(C)C(=O)Nc1ccc(C(F)(F)F)cc1,-1,/,11,4,1
C[C@@H]1O[C@@H](Oc2c(-c3ccc(O)c(O)c3)oc3cc(O)cc(O)c3c2=O)[C@H](O)[C@H](O)[C@H]1O,3,73*,1,2,16
C[C@@H]1CCCCO[C@H](CN(C)S(C)(=O)=O)[C@@H](C)CN([C@H](C)CO)C(=O)c2cc(NC(=O)Nc3ccc(C(F)(F)F)cc3)ccc2O1,3,/,-2,16,-1
C[C@@H]1CN([C@@H](C)CO)C(=O)c2cc(C#CCC3CCCC3)cnc2O[C@@H]1CN(C)S(=O)(=O)c1cccs1,1,/,6,3,/
CO[C@@H]1CN(C)C(=O)c2ccc(NC(=O)CC(F)(F)F)cc2OC[C@@H](C)N(C(=O)C2CCOCC2)C[C@@H]1C,-3,/,24*,2,1
Cc1ccc(S(=O)(=O)N(C)C[C@@H]2OCCCC[C@@H](C)Oc3ccc(NC(=O)Nc4ccc(C(F)(F)F)cc4)cc3C(=O)N([C@@H](C)CO)C[C@H]2C)cc1,-3,/,53*,-5,1
SMILES,AF4-AF9 inh,PDI turbidity,DENV2 CPE rescue,ERp5 block,ERAP1 HTS inh
CC(=O)N1Cc2cc(C(=O)NCC(F)(F)F)nc(-c3cccc(-c4cncnc4)c3)c2[C@@H]1CCO,2,/,21*,-4,/
CCS(=O)(=O)N1CCCCN2[C@H](CO)[C@@H](c3ccc(C#CC(C)(C)O)cc3)[C@@H]2C1,-7,/,1,0,4
O=C(Cc1ccncc1)NCC[C@H]1CC[C@H](NC(=O)C2CCC2)[C@H](CO)O1,-3,/,-6,0,-1
CC(=O)N[C@@H]1CC[C@H](CCNC(=O)C2CCCC2)O[C@H]1CO,1,/,90*,2,-2
COc1cccc(-c2ccc(C3[C@H]4CNC[C@@H]3N4C(=O)Nc3ccc(C(F)(F)F)cc3)cc2)c1 (some centres not stated),/,/,33*!,/,/
CC(=O)Nc1ccc2c(c1)CCc1ccccc1-2,-4,-9,-5,3,1
C[C@H]1CCCCO[C@H](CN(C)C(=O)Nc2ccc3c(c2)OCO3)[C@@H](C)CN([C@@H](C)CO)C(=O)c2cc(NC(=O)Cc3ccccc3)ccc2O1,/,/,27*,/,/
O=C(c1ccccc1)N1CC[C@@H]2[C@@H](CO)Nc3ccc(-c4ccccc4F)cc3[C@@H]21,-4,/,33*,0,2
CN(CC(=O)Nc1ccccc1C(=O)NC1CC1)Cc1ccccc1F,1,-1,78*,2,-4
CO[C@@H]1CN(C)C(=O)c2cc(NC(C)=O)ccc2OC[C@@H](C)NC[C@@H]1C,-1,/,20,0,1
COc1ccc(C#Cc2cnc3c(c2)C(=O)N([C@@H](C)CO)C[C@H](C)[C@@H](CN(C)CC2CCCC2)O3)cc1,9,/,0,-2,-1
CC(C)NC(=O)Nc1cccc2c1O[C@H](CN(C)Cc1ccc(-c3ccccc3)cc1)[C@@H](C)CN([C@H](C)CO)C2=O,2,/,2,7,0
CCN1c2ccccc2N(C)C1(C)c1ccccc1 (configuration not stated),/,5,/,/,/
CCCN1[C@H](C(=O)OC)[C@@H](CO)[C@@H]2Cn3c(ccc(C4=CCCC4)c3=O)[C@@H]21,0,/,84*,5,11
O=C(C[C@@H]1C[C@@H]2c3cc(NC(=O)Nc4ccccc4)ccc3O[C@@H]2[C@H](CO)O1)NC1CCCCC1,-1,/,-11,-4,0
COc1cccc(Nc2c(Nc3cccc(OC)c3)c(=O)c2=O)c1,-26,-4,4,-12,1
COc1cc(C)c2sc3ccccc3c(=O)c2c1NCCN(C)C,45*,-1,-2,16,5
C=CCOc1ccc(/C=C2\SC(=S)N(C(C(=O)O)c3ccccc3)C2=O)cc1 (configuration not stated),-1,6,3,5,34*
O=C(C[C@H]1CC[C@@H]2[C@H](COC[C@H](O)CN2C(=O)c2ccc3c(c2)OCO3)O1)NC1Cc2ccccc2C1,-1,/,24*,-1,1
Cc1ccc(S(=O)(=O)Nc2ccc3c(c2)C(=O)N([C@H](C)CO)C[C@H](C)[C@H](CN(C)S(=O)(=O)c2ccc(F)cc2)OCCCC[C@H](C)O3)cc1,-2,/,-2,-4,-11
COc1cccc(-c2ccc(C3[C@H]4CNC[C@@H]3N4C(=O)Nc3ccc4c(c3)OCO4)cc2)c1 (some centres not stated),20,/,19,3,-1

# Screens as filed in PubChem.
